Measured values taken from PubChem BioAssay (EPA / NIEHS).
Results filed as inconclusive are left out. Activity calls are given as the source filed them. The calls were made as follows: active = hit-call score of the fitted dose curve at least 0.9, where 1 is the maximum; inconclusive = response in the unintended direction; inactive = score below 0.9.

target: Peroxisome proliferator-activated receptor gamma (Homo sapiens) (UniProt P37231); test: OT_PPARg_PPARgSRC1_0480: Odyssey Thera (OT) 8-hour Protein-Complementation Assay for Peroxisome Proliferator-activated Receptor Gamma / SRC-1 Co-activator (AID 2283387);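 also: nuclear to cytoplasmic split Venus YFP fluorescence ratio reporting PPARg SRC-1 interaction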
Procedure, shortened: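 Split-YFP (IFP1/IFP2) PPARg/SRC-1 reporter, HEK293T, 37 °C, 5% CO2; 8 h compound; formaldehyde fix + Draq5; high-content imaging, N/C ratio, ≥350 cells/image, positive direction vs DMSO.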

Chain of Peroxisome proliferator-activated receptor gamma (Homo sapiens) (P37231 whole entry, looked up): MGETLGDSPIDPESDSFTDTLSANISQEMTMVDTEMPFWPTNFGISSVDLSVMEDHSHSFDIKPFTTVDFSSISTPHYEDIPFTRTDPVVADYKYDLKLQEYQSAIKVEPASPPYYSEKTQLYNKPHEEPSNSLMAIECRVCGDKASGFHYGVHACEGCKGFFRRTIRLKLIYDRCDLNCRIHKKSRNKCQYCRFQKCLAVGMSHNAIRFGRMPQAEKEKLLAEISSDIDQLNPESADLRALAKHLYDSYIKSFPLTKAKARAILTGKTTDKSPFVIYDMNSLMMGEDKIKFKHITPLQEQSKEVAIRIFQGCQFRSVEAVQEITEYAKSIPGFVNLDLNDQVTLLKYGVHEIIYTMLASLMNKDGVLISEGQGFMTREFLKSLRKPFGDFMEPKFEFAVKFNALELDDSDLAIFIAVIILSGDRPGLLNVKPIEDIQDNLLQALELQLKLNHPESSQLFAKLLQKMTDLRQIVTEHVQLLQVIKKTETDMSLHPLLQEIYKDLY

outcome, inactive:
CCN(CC)CCOc1ccc(C(=C(Cl)c2ccccc2)c2ccccc2)cc1
CCC(C)N(C)C(=O)c1cc2ccccc2c(-c2ccccc2Cl)n1 (stereo unspecified)
O=C(O)c1[nH]n(-c2ccc(S(=O)(=O)O)cc2)c(=O)c1N=Nc1ccc(S(=O)(=O)O)cc1
CO[C@@H]1COCC[C@@H]1N[C@@H]1CC[C@@](C(=O)N2CCc3ncc(C(F)(F)F)cc3C2)(C(C)C)C1
CC(=O)OC1CC(C)OC(C)O1 (stereo unspecified)
CCCCCCC(CCCCCCCCCCC(=O)OCC(COC(C)=O)OC(C)=O)OC(C)=O (stereo unspecified)
CN(C)CCCN1c2ccccc2Sc2ccc(Cl)cc21
O=C(O)CN(CC(=O)O)CC(=O)O
Cc1ccc(-c2cc(C(F)(F)F)nn2-c2ccc(S(N)(=O)=O)cc2)cc1
N[C@@H](Cc1c[nH]c2ccccc12)C(=O)O
CCCCOC(=O)CCCCC(=O)OCCCC
C#CC(O)C(CC)CCCC (stereo unspecified)
CCCCCCCCCC[N+](C)(C)[O-]
O=C1c2c(O)cccc2Cc2cccc(O)c21
CCCCCCCC(=O)OC
NC(=Nc1ccccc1)Nc1ccccc1
O=C(N[C@@H](c1ccccc1)[C@@H]1CCCCN1)c1cccc(C(F)(F)F)c1Cl
COc1ccc(C(=O)Nc2nc3ccccc3c(NCc3ccccc3)c2C#N)cc1
O=C(O)CC(O)(CC(=O)O)C(=O)O
S=c1[nH]c2ccccc2s1
O=C1NC(=O)C(c2ccccc2)(c2ccccc2)N1
